# Source: PubChem BioAssay (several laboratories)
# BoNT F protease: blocks Botulinum neurotoxin F light chain protease; Multiplex microsphere protease cleavage assay, flow cytometry; inhibition, % at 10 µM; hit rate 0.22% among 360,000; AID 588497; in the data active = inhibition above about 35%, passing the limit was not always enough; inconclusive = no clear call, values can overlap the other calls; also: plate controls were buffer without enzyme for full effect and enzyme alone for no effect
# Autofluor counter: counter-screen for toxin protease inhibitors: compound fluorescence. hit rate 3.1% among 360,000. fluorescence intensity (concentration not given with the values). compound autofluorescence counterscreen, microsphere flow cytometry; stronger effect = higher value; in the data active = fluorescence intensity above about 16000; inconclusive = no clear call, values can overlap the other calls
# 3CLpro inhibitor: SARS-CoV 3CLpro protease inhibition | recombinant SARS-CoV 3CLpro, quenched FRET peptide cleavage | inhibition, % at 6 µM | hit rate 0.14% among 290,000 | AID 1706; in the data active = inhibition above about 12%
# CCHFV vOTU inh: blocks the CCHF virus ovarian tumor domain protease; CCHFV vOTU protease, Pep-AMC fluorescence; AID 651958; hit rate 0.55% among 370,000; inhibition, % at 11.5 µM; in the data active = inhibition above about 30%; also: 0% = vehicle wells with enzyme and 100% = no enzyme wells
# BoNT A protease: blocks Botulinum neurotoxin A light chain protease | inhibition, % at 10 µM | hit rate 0.17% among 360,000 | multiplex microsphere protease substrate cleavage, flow cytometry; also: plate controls were buffer without enzyme for full effect and enzyme alone for no effect
# Anthrax LF inh2: anthrax lethal factor protease inhibition. P15917. multiplex microsphere protease cleavage assay, LF. inhibition, % at 10 µM. hit rate 0.12% among 360,000. AID 588501; also: plate controls were buffer without enzyme for full effect and enzyme alone for no effect
# An asterisk follows results filed as active; ? = inconclusive; . = not tested or not shown. Compounds with a hit are over-represented: about 3.9% of the library has one in this group of screens. Rule as the data show it, unless noted: active = inhibition above about 30%; inconclusive = no clear call, values can overlap the other calls; inactive = below that.
SMILES,BoNT F protease,Autofluor counter,3CLpro inhibitor,CCHFV vOTU inh,BoNT A protease,Anthrax LF inh2
Cc1cc(C)nc(SC(C)C(=O)Nc2ccc(S(N)(=O)=O)cc2)n1 (centres undefined),2,21604*,1,-7,?,1
CCCCCCn1c2c(c(=N)c3c1CCC3)CCC2,2,22477*,2,8,?,-1
Cc1nc2ccc(S(=O)(=O)NCC(=O)N(C)Cc3ccccc3F)cc2s1,.,.,.,-4,.,.
O=C1CSC(=S)N1/N=C/c1c(F)cccc1F,-19,4014,-4,8,-6,-6
CC(c1ccc2c(c1)OCO2)n1c(=S)[nH]c2ccccc2c1=O (centres undefined),-2,3825,.,24,0,-3
CC(C)[C@H](N)c1nnc(SCc2ccc(Cl)cc2)o1,-5,25032*,1,14,-2,-5
Cc1ccc(S(=O)(=O)NCCN=C(CN2CCOCC2)NS(=O)(=O)c2ccc(C)cc2)cc1,0,8760,-2,0,1,-1
C/C(=N\NC(=O)c1ccccc1)c1ccc2c(c1)OCO2,4,22585*,-2,-1,0,2
O=C(c1cc2ccccc2oc1=O)N1CCN(C(=O)C2CCCO2)CC1 (centres undefined),-7,25648*,0,.,-8,-4
Cc1cc(C)c2cc(C#N)c(NCCCNC(=O)CCC(=O)O)nc2c1,2,21922*,-8,-28,?,-2
CC(C)C(C)(C#N)NC(=O)CSc1nc(C2CCCCC2)n(-c2ccccc2)n1 (centres undefined),38*,2368,-5,16,3,-1
CCc1ccc(CNC(=O)C2CCCN(c3nnc(C)c4c(C)n(-c5ccccc5)nc34)C2)cc1 (centres undefined),30,20786*,2,2,0,4
N#Cc1ccc(CSc2nnc(-c3ccccc3)n2Cc2ccco2)cc1,-2,24109*,5,-11,?,-2
O=C(NCC1CCCO1)c1cnc(Cl)c(Cl)c1 (centres undefined),14,3554,1,0,2,32*
O=C(Nc1cccc(C(F)(F)F)c1)c1csc(COCCO)n1,-12,4442,.,15,0,-4
O=C1CC(N2CCN(c3ccccn3)CC2)C(=O)N1c1ccc(F)cc1 (centres undefined),-4,3392,-2,-13,-1,-10
COc1ccc(CCNC(=O)C2CCN(Cc3nc(-c4ccccc4C)oc3C)CC2)cc1OC,-4,22311*,5,-4,-2,-7
Cc1cc2c(c(=O)n1CCN(C)C)C(c1ccc(Cl)cc1)C(C#N)=C(N)O2 (centres undefined),-7,24829*,0,-1,?,-2
CCOC(=O)c1ccc(NC(=O)Cn2cccc2)cc1,0,22123*,-5,.,2,-10
CCc1nnc(NC(=O)CSc2nnc(-c3ccco3)n2C)s1,1,21882*,2,-5,1,-4
Cc1ccc(S(=O)(=O)Nc2ncc(C(F)(F)F)cc2Cl)cc1,1,2484,3,2,0,1
CCCN(CC(=O)Nc1ccccc1OC)C(=O)CSc1nc(C)cc(C)n1,-9,7179,.,3,-4,4
CCc1ccc(N2CC(C(=O)Nc3ccc(C)c(S(=O)(=O)N4CCOCC4)c3)CC2=O)cc1 (centres undefined),-6,22656*,6,0,-1,-11
CCN(CC)C(=O)CSc1nnc(-c2cc3ccccc3cc2O)n1CC,-7,23212*,7,-6,-3,-4
Cc1ccc2c(Cl)c(C(=O)NCc3cccnc3)sc2c1,0,20230*,7,-4,?,2
SMILES,BoNT F protease,Autofluor counter,3CLpro inhibitor,CCHFV vOTU inh,BoNT A protease,Anthrax LF inh2
S=c1[nH]nc(Cc2ccccc2)n1-c1ccc(Cl)cc1,-12,2376,-1,1,-2,-1
Cc1cc(C)nc(Sc2ncnc3c2oc2ccccc23)n1,3,21474*,-3,1,2,0
Cc1cc(/C=C(/C#N)c2nc3ccccc3[nH]2)c(C)n1-c1cc(C(=O)O)cc(C(=O)O)c1,-2,3938,-5,7,1,-5
O=C(Nc1ccc(CN2CCOCC2)cc1)c1cccc(F)c1,1,18588*,-2,-4,3,0
Cc1ccc(S(=O)(=O)NCC(=O)N2CCCCC2)cc1,1,4090,1,11,0,2
COc1ccc(-c2nc(C#N)c(NCc3ccccc3Cl)o2)cc1OC,-2,9497,3,-9,1,4
COc1ccc(OC)c(C(=O)COC(=O)c2ccccc2O)c1,2,22401*,0,-4,2,0
